Screening data deposited in PubChem BioAssay by several laboratories.
Compounds with a hit are over-represented: about 1.5% of the library has one in this group of screens.
EBV gp42 inh = inhibitors of Epstein-Barr virus glycoprotein 42; Q1HVG2; Fluorescence polarization binding assay, mP read-out; inhibition, % (tested at 21.74 µM); actives 0.42% (n = 220,000); in the data active means inhibition above about 50%
Target sequence (Q1HVG2 whole entry, looked up): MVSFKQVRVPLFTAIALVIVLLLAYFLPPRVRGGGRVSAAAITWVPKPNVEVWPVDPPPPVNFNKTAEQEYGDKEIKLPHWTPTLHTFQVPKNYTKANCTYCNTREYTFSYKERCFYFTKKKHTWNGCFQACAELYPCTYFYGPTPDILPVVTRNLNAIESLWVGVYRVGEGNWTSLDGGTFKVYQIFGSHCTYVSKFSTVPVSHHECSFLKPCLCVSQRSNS
MEX-5 binding = C. elegans MEX-5 TCR-2 RNA binding activity; actives 0.38% (n = 300,000); Q9XUB2; activity score (negative = inhibition of binding), % at 10 µM; MEX-5/FITC-TCR2 RNA binding, fluorescence polarization; hits give low values; AID 1832;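 active means inhibition past about -25% in most replicates, and total fluorescence under double the plate's negative control median, limit read from the data; inconclusive means replicates evenly split on the limit, or fluorescence at least double controls; inactive means too little inhibition in most replicates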;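 further: 0% = DMSO and -100% = 5 µM competing unlabeled TCR2 RNA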
BCLXL inh = blocks human Bcl-xL binding to Bim BH3 peptide; AID 2129; inhibition, % at 10.9 µM; actives 0.7% (n = 320,000); GST-Bcl-xL / FITC-Bim BH3 peptide fluorescence polarization; Q07817;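 active means inhibition above the mean of all tested compounds plus 3 SD, cutoff set per campaign, cut at about 30% in these data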;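 further: 0% = DMSO wells and 100% = unlabeled Bim-BH3 peptide competitor; inhibitors lower millipolarization by displacing the labeled peptide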
Target sequence (Q07817 whole entry, looked up): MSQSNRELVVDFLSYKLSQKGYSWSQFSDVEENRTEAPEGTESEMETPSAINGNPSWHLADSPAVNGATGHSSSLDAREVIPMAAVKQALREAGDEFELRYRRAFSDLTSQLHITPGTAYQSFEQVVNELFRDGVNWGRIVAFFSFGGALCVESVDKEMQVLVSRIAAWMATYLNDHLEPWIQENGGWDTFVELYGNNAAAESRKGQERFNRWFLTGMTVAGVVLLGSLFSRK
eLon inh = inhibitors of E. coli Lon protease; inhibition, % at 7.94 µM; P0A9M0; purified E. coli Lon protease, fluorescence polarization; AID 602123; actives 0.42% (n = 360,000); in the data active means inhibition above about 13%, passing the limit was not always enough;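 further: 0% = enzyme with probe and DMSO and 100% = no enzyme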
GLD-1 TGE inh = GLD-1-TGE RNA interaction inhibition (C. elegans). actives 0.44% (n = 320,000). purified GLD-1 + fluorescein TGE RNA, fluorescence polarization. Q17339. inhibition, % at 5.96 µM. AID 2280;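 active means percent inhibition above a per-plate cutoff, the plate mean of test compounds plus 3 SD, cut at about 30% in these data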;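 further: 0% = DMSO wells with GLD-1 and probe and 100% = wells lacking GLD-1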
MCL1 BIM primary = inhibitors of human MCL1 binding to BIM-BH3 peptide; GST-MCL1 / FITC-Bim-BH3 fluorescence polarization; inhibition, % at 10.9 µM; actives 0.68% (n = 320,000); AID 2057;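 active means inhibition above the mean inhibition of all tested compounds plus 3 SD, set per campaign, cut at about 40% in these data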;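 further: 0% = DMSO wells and 100% = unlabeled Bim-BH3 peptide control; higher means more loss of mP so more displacement of Bim peptide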
BCLXL inh confirm = Bcl-xL (human) inhibition, MCL1 counter-screen confirmation; shares compounds with MCL1 BIM primary; GST-Bcl-xL / FITC-Bim BH3 peptide FP binding; inhibition, % at 10.9 µM; actives 54% (n = 1,700); AID 2166;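 active means inhibition above a cutoff equal to the mean inhibition of all tested compounds plus 3 SD, cut at about 30% in these data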;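 further: 0% = DMSO wells and 100% = unlabeled Bim BH3 control peptide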
MCL1 BIM confirm = MCL1-BIM-BH3 interaction inhibition, confirmation | actives 61% (n = 1,700) | AID 2168 | GST-MCL1 / FITC-Bim-BH3 fluorescence polarization | inhibition, % at 10.9 µM | shares compounds with MCL1 BIM primary;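 active means inhibition above the average of all tested compounds plus 3 SD, cut at about 40% in these data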;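 further: 0% = DMSO wells and 100% = unlabeled Bim-BH3 control peptide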
Numbers without * were called inactive; ? = inconclusive; . = no result shown.

SMILES | EBV gp42 inh | MEX-5 binding | BCLXL inh | eLon inh | GLD-1 TGE inh | MCL1 BIM primary | BCLXL inh confirm | MCL1 BIM confirm
CC1(C)c2ccccc2N(CC(N)=O)C12C=Cc1ccccc1O2 (stereo unspecified) | -2 | -1 | 0 | 8 | -6 | -2 | . | .
CCN1C=CC2=C(C#N)C(N)C(C#N)(C#N)C(c3ccccc3C(F)(F)F)C2C1 (stereo unspecified) | 34 | -32* | 106* | 5 | 76* | 110* | 50* | 64*
CCN(C(=O)CSc1nnc(SC)s1)c1c(N)n(Cc2ccccc2)c(=O)[nH]c1=O | . | . | 84* | -9 | 59* | 93* | -5 | -3
Cc1ccc([N+](=O)[O-])cc1-c1ccc(/C=C(\C#N)c2[nH]nc(N)c2C#N)o1 | 60* | . | 9 | -10 | 7 | 49* | 54* | 84*
CN(C)S(=O)(=O)c1ccc(Cl)c(C(=O)OCC(=O)c2ccco2)c1 | . | . | . | -12 | 3 | . | . | .
COc1cccc(=O)c2c(C)n(CC(=O)c3ccccc3)c(C)c12 | 0 | 3 | 24 | -12 | 3 | 47* | 13 | 16
COC(=O)C(Nc1nccs1)(OC)C(F)(F)F (stereo unspecified) | 60* | -20 | 61* | 13 | 7 | 68* | 71* | 106*
CCCCCOc1ccc(C2NC(=O)NC2=O)cc1 (stereo unspecified) | -10 | 4 | -2 | -1 | 5 | 0 | . | .
COc1cc([C@@H]2[C@H]3CN(C)CC=C3C(C#N)=C(N)C2(C#N)C#N)cc2c1OCO2 | 9 | . | 54* | -12 | 21 | 52* | 21 | 24
COc1ccccc1N(CC(=O)NC1CCCC1)C(=O)c1csnn1 | 4 | 1 | 3 | 5 | -3 | 69* | 7 | 3
Cn1c(CCc2nc3ccccc3[nH]2)nnc1SCC#N | 0 | -2 | -6 | -5 | 0 | -2 | . | .
Cc1noc(/C=C/N(C)C)c1S(=O)(=O)N1CCC(C(=O)O)CC1 | -10 | -30* | 10 | -1 | 11 | 7 | . | .
CCC(C)[C@H](NC(=O)OC(C)(C)C)C(=O)N/N=C/c1cccc2nccnc12 (stereo partly specified) | -14 | -2 | 2 | -2 | 2 | 3 | . | .
CC(C)C[C@H](NC(=O)C1CC(=O)N(c2ccc3c(c2)OCO3)C1)C(=O)NC1CCCC1 (stereo partly specified) | . | -21 | 56* | 9 | 38* | 56* | 49* | 59*
O=C1C=C(c2cccc(Br)c2)C[C@@H](c2ccc3c(c2)OCO3)C1 | . | . | 3 | 2 | 6 | 2 | . | .
Cc1ccn2cc(-c3cccc(NC(=O)C(C)C)c3)nc2c1 | -11 | 0 | 3 | 0 | 4 | 1 | . | .
O=C(O)CN1C(=O)/C(=C\C(Br)=C\c2ccccc2)SC1=S | . | -5 | 25 | -36 | -1 | 43* | 33* | 47*
O=C(Nc1c(C(=O)O)[nH]c2ccc(F)cc12)c1cccc(C(F)(F)F)c1 | 1 | -1 | 9 | 6 | 0 | -4 | . | .
Cc1ccc(C(=O)Nc2nnc(CC(=O)N/N=C/c3ccc(O)c(O)c3)s2)cc1 | . | -1 | 28 | -9 | 11 | 76* | 51* | 80*
COCCn1cc(-c2csc(N)n2)c2ccccc21 | . | -13 | 54* | 8 | 26 | 60* | 16 | 14
O=C(CNC(=O)/C=C/c1ccco1)N=Nc1c(O)[nH]c2ccccc12 | . | -29* | 20 | 2 | -2 | 42* | 28 | 57*
CN(C)CCn1nnnc1SCC1=C(C(=O)O)N2C(=O)[C@@H](NC(=O)Cc3csc(N)n3)[C@H]2SC1 | . | . | 37* | -3 | 19 | 51* | 28 | 36
CO/N=C/CC(=O)c1ccc([N+](=O)[O-])c(CS(=O)(=O)c2ccc(Cl)cc2)c1 | . | -1 | -2 | -8 | -8 | -11 | . | .
C/C(=C\C(=O)c1ccccc1)Nc1ccc(O)cc1 | -8 | -2 | 16 | 12 | 20 | 18 | . | .
